Bioassay records deposited in PubChem by National Center for Advancing Translational Sciences (NCATS).
A selection: hits, their analogues and other compounds. The true share with any hit is near 6.6%.
TGFb SMAD3 inh = TGF-b pathway inhibition | 1.2% of 410,000 active | AID 588855 | Potency, µM (titrated, usually from 46.1 µM), inactives show at the highest dose activity, negative = inhibition, actives largely listed as inhibitors | HepG2 CAGA-GFP TGF-b/SMAD3 reporter, GFP fluorescence, 18 h; TGF-beta stimulated, 500 pg/mL final; further: on the % scale 0 is the no-effect control and ±100 the full control effect; nearly all actives have a fitted effect of over 65% in size
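Inhibition was scored as loss of TGF-beta-induced (500 pg/mL final, 18 hours, 37 degrees C) GFP in HEPG2 cells carrying a CAGA-GFP reporter, in DMEM with 1% FBS. Well GFP was summed per cell; Activity was normalised to unstimulated and stimulated DMSO wells, then concentration-response fitting.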
KB-3-1 tox = kills parental KB-3-1 adenocarcinoma cells; 1.4% of 400,000 active; Potency, µM (doses to about 46.1 µM), actives largely listed as cytotoxic; AID 1347075; KB-3-1 viability, CellTiter-Glo ATP luminescence, 72 h; further: on the % scale 0 is the no-effect control and ±100 the full control effect; nearly all actives have a fitted effect of over 60% in size
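Parental KB-3-1 adenocarcinoma cells in phenol-red-free DMEM with 10% FBS were pin-treated with compounds at several concentrations, incubated 72 h at 37 °C, and viability read by CellTiter-Glo luminescence; concentration-effect curves were fitted after normalization.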
HT1080-NT tox = kills 2HG-producing HT-1080-NT fibrosarcoma cells; HT-1080-NT fibrosarcoma viability, CellTiter-Glo ATP luminescence, 48 h; Potency, µM (titrated, usually from 46.1 µM), for inactives: at the highest dose activity, negative = less viability, actives largely listed as cytotoxic; 1.6% of 360,000 active;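 further: NT is the 2HG producing partner of a matched IDH1 knockdown line; 0% = DMSO-treated cells and -100% = media-only wells without cells; nearly all actives have a fitted effect of over 55% in size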
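HT-1080-NT fibrosarcoma cells (2HG-overproducing), 750 cells/well in RPMI with 5% FBS, dosed after 2 h and incubated 48 h at 37C. CellTiter-Glo luminescence normalized to DMSO and no-cell wells; concentration-response curves fitted and classed.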
HepG2 tox = kills HepG2 cells in TGF-b inhibitor counter-screen; HepG2 CAGA-GFP viability, ATP luminescence, 18 h; Potency, µM (doses to about 46.1 µM), for inactives: at the top dose activity change, negative = cytotoxicity, usual class: cytotoxic; 0.76% of 410,000 active; AID 588856
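CellTiter-Glo luminescence gave cytotoxicity after 18 hours at 37 degrees C. The cells were HepG2 CAGA-GFP in 1% FBS DMEM, stimulated with 500 pg/mL TGF-beta after compound addition. %Activity was normalised to no-cell wells (complete cell-killing) and DMSO (no toxicity), and curves were fitted and classified.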
HT1080 IDH1KD tx = HT-1080 IDH1 knockdown cell toxicity (counter line); HT-1080 IDH1 knockdown viability, ATP luminescence, 48 h; Potency, µM (highest dose often 46.1 µM), for inactives: at the top dose activity, negative = toxicity, hits mostly cytotoxic; 2% of 360,000 active; AID 686971;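 further: 0% = DMSO wells and -100% = cell-free medium wells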
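Cytotoxicity counter-line: IDH1KD HT-1080, 48 h, CellTiter-Glo. Curves classed by r2, magnitude and activity.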
KB-V1 MDR tox = kills drug-selected multidrug resistant KB-V1 cells. KB-V1 MDR cells viability, CellTiter-Glo, 72 h. 3.4% of 400,000 active. Potency, µM (titrated, usually from 46.1 µM), most hits filed as cytotoxic. AID 1347076; further: on the % scale 0 is the no-effect control and ±100 the full control effect; nearly all actives have a fitted effect of over 60% in size
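Compound-treated KB-V1 multidrug-resistant cells, 72 h, 37 degrees C; viability by CellTiter-Glo. Fitted qHTS curves give the values.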
The depositor's hits bear a star. The call rests on the fitted dose curve; in most records, active means well fitted curve in the direction sought with a large enough effect; inconclusive means small, poorly fitted or top-dose-only effect, or another doubt; inactive means no such curve, though single readings can be large; an effect the other way counts as inactive or inconclusive. Potency means the concentration at half of the fitted maximal effect.

What do the screens show for `COc1ccc(OC)c(NC(=O)CSc2nnc(Cc3cccn3C)n2CCc2ccccc2)c1`?
TGFb SMAD3 inh: -4%; KB-3-1 tox: inactive; HT1080-NT tox: -8%; HepG2 tox: -23%; HT1080 IDH1KD tx: -11%; KB-V1 MDR tox: 7.3µM*

Results for O=C(CCc1ccncc1)NC1CCCc2c1cnn2-c1ccc(F)cc1F (centres undefined) ?
TGFb SMAD3 inh: inconclusive; KB-3-1 tox: inactive; HT1080-NT tox: inconclusive; HepG2 tox: -13%; HT1080 IDH1KD tx: -20%; KB-V1 MDR tox: inactive

How did CC[n+]1c(/C=C/C=C/N(C(C)=O)c2ccccc2)sc2cc(OC)ccc21 do in these assays?
TGFb SMAD3 inh: 168%; KB-3-1 tox: 3.3µM*; HT1080-NT tox: inconclusive; HepG2 tox: -37%; HT1080 IDH1KD tx: inconclusive; KB-V1 MDR tox: 13µM*

What do the screens show for `CC(C)CN(CC(C)C)c1nnc(NC(=O)Nc2cccc(C(F)(F)F)c2)s1`?
TGFb SMAD3 inh: inconclusive; KB-3-1 tox: inconclusive; HepG2 tox: 1%; KB-V1 MDR tox: inconclusive

What do the screens show for `CCN1CCN(c2nc(-c3ccccc3)c3ccccc3n2)CC1`?
TGFb SMAD3 inh: -23%; KB-3-1 tox: inactive; HT1080-NT tox: 13µM*; HepG2 tox: -11%; HT1080 IDH1KD tx: inconclusive; KB-V1 MDR tox: inactive

Results for C=CCn1c(SCC(=O)N2CCc3ccccc3C2)nc2sc(CC)cc2c1=O ?
TGFb SMAD3 inh: -26%; KB-3-1 tox: inactive; HT1080-NT tox: -4%; HepG2 tox: -20%; HT1080 IDH1KD tx: 0%; KB-V1 MDR tox: inactive

What do the screens show for `COc1cc(-c2nc3cnccn3c2Nc2ccc3c(c2)OCCO3)ccc1O`?
TGFb SMAD3 inh: -7%; KB-3-1 tox: inactive; HT1080-NT tox: 2%; HepG2 tox: 7%; HT1080 IDH1KD tx: -9%; KB-V1 MDR tox: inconclusive

What do the screens show for `CC1=CC(C)C(/C=N/N=C(N)N)C(C)C1` (centres undefined)?
TGFb SMAD3 inh: inconclusive; KB-3-1 tox: inconclusive; HT1080-NT tox: inconclusive; HepG2 tox: 25%; HT1080 IDH1KD tx: 16µM*; KB-V1 MDR tox: inactive

How did COc1ccc(-c2coc3c(C(=O)NCc4ccco4)cccc23)c(C)c1 do in these assays?
TGFb SMAD3 inh: inconclusive; KB-3-1 tox: inactive; HT1080-NT tox: 18µM*; HepG2 tox: -7%; HT1080 IDH1KD tx: inconclusive; KB-V1 MDR tox: inconclusive

Results for CC(C)(C)n1ncc2c(=O)n(Cc3ccccc3CS(=O)(=O)c3ccccc3)cnc21 ?
TGFb SMAD3 inh: -9%; HepG2 tox: -27%

How did Nc1nc(Cl)nc(N(c2ccccc2)c2ccccc2)n1 do in these assays?
TGFb SMAD3 inh: -7%; KB-3-1 tox: inactive; HT1080-NT tox: -1%; HepG2 tox: 2%; HT1080 IDH1KD tx: -5%; KB-V1 MDR tox: inactive

Results for CCCCn1c(SCC(=O)NCc2ccco2)nc2ccc(N3CCOCC3)cc2c1=O ?
TGFb SMAD3 inh: -8%; KB-3-1 tox: inactive; HT1080-NT tox: -29%; HepG2 tox: -4%; HT1080 IDH1KD tx: inconclusive; KB-V1 MDR tox: 2.1µM*

What do the screens show for `Cc1ccccc1CNC(=O)CCCn1c(=O)c2cccn2c2ccccc21`?
TGFb SMAD3 inh: inconclusive; HepG2 tox: -12%

What do the screens show for `COc1cc(C(=O)NCCCNc2ccc([N+](=O)[O-])cc2)cc(OC)c1OC`?
TGFb SMAD3 inh: inconclusive; KB-3-1 tox: inactive; HT1080-NT tox: 9%; HepG2 tox: 4%; HT1080 IDH1KD tx: 11%; KB-V1 MDR tox: 21µM*

Results for CCOC(=O)c1ccc(N2CCOCC2)c(NC(=O)c2c(-c3ccccc3)noc2C)c1 ?
TGFb SMAD3 inh: 7%; KB-3-1 tox: 5.8µM*; HT1080-NT tox: 1.8µM*; HepG2 tox: 1%; HT1080 IDH1KD tx: 2.1µM*; KB-V1 MDR tox: inconclusive

Results for Cc1ccc2nc(-c3ccco3)c(CC(C)(C)C)n2c1 ?
TGFb SMAD3 inh: inconclusive; KB-3-1 tox: inactive; HT1080-NT tox: -2%; HepG2 tox: -29%; HT1080 IDH1KD tx: 8%; KB-V1 MDR tox: inactive

How did COc1ccc(Nc2ncc(C(=O)N3CCN(c4cccc(Cl)c4)CC3)c3ccccc23)cc1 do in these assays?
TGFb SMAD3 inh: -6%; KB-3-1 tox: inconclusive; HepG2 tox: -27%; KB-V1 MDR tox: inconclusive

What do the screens show for `CCC(=O)Nc1ccc(S(=O)(=O)N2CCCCC2)cc1OC`?
TGFb SMAD3 inh: -10%; KB-3-1 tox: inactive; HT1080-NT tox: 4%; HepG2 tox: -1%; HT1080 IDH1KD tx: 0%; KB-V1 MDR tox: inactive

How did Cn1ncc(N=Cc2c(O)ccc3ccccc23)c1C(=O)N1CCOCC1 do in these assays?
TGFb SMAD3 inh: -2%; KB-3-1 tox: inactive; HT1080-NT tox: 1%; HepG2 tox: -12%; HT1080 IDH1KD tx: 4%; KB-V1 MDR tox: inactive

How did COc1ccc(OC)c(CCNC(=O)Cn2nc(C)c3c(C)n(-c4ccc(C)cc4)nc3c2=O)c1 do in these assays?
TGFb SMAD3 inh: inconclusive; KB-3-1 tox: inconclusive; HT1080-NT tox: -17%; HepG2 tox: -18%; HT1080 IDH1KD tx: -2%; KB-V1 MDR tox: 8.2µM*

Results for S=C(NCc1ccccc1)NNc1ccccc1 ?
TGFb SMAD3 inh: inconclusive; KB-3-1 tox: inactive; HT1080-NT tox: inconclusive; HepG2 tox: -3%; HT1080 IDH1KD tx: inconclusive; KB-V1 MDR tox: inactive

Results for COc1ccc(N2C(=O)CS(=O)(=O)C23C(=O)N(Cc2ccc(F)cc2)c2ccc(C)cc23)cc1 (centres undefined) ?
TGFb SMAD3 inh: 12%; KB-3-1 tox: inactive; HepG2 tox: -54%; KB-V1 MDR tox: inconclusive

What do the screens show for `O=C(O)c1ccc2c(ccc3nn(-c4ccc(/C=C/c5ccc(-n6nc7ccc8cc(C(=O)O)ccc8c7n6)cc5[S+](=O)([O-])[O-])c([S+](=O)([O-])[O-])c4)nc32)c1`?
TGFb SMAD3 inh: -2%; KB-3-1 tox: inactive; HepG2 tox: 4%; KB-V1 MDR tox: inactive

How did Cc1sc2ncnc(NCC(c3ccco3)N(C)C)c2c1C (centres undefined) do in these assays?
TGFb SMAD3 inh: -1%; KB-3-1 tox: inactive; HT1080-NT tox: 5%; HepG2 tox: -1%; HT1080 IDH1KD tx: 7%; KB-V1 MDR tox: 18µM*

Results for O=C(NCCCN1CCOCC1)NC1CCCCC1 ?
TGFb SMAD3 inh: 10%; KB-3-1 tox: inactive; HT1080-NT tox: -2%; HepG2 tox: 3%; HT1080 IDH1KD tx: -4%; KB-V1 MDR tox: inactive

Results for CN1CCN(c2ccc(Nc3c4ccccc4nc4ccccc34)cc2)CC1 ?
KB-3-1 tox: 15µM*; KB-V1 MDR tox: 23µM*
